# Data from the supplement of paper PMC7156485.
# ± gives the standard deviation of the averaged measurements.
# What was measured:
# Settings in all cases: concentration: 10 µM; 24 h
# [1] = system: HCC1569; assay: cell number relative to DMSO (% of DMSO); higher = more cells (less growth inhibition / toxicity)
# Summary of the method: (§1)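 HCC1569 and TDF cells (800 per well, 384-well plates, RPMI with 10% FBS) were treated with compounds at 10 µM for 24 h at 37 °C, in triplicate. Cells were fixed in 3.7% formaldehyde and stained with a rabbit anti-H1.0 antibody, an AlexaFluor 647 secondary and DAPI; six fields per well were imaged at ×10. H1.0 nuclear intensity or cell number is expressed as percent of the plate DMSO control, taking the median of replicates. HCC1569 values were smoothed for positional effects.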
# [2] = system: TDF; assay: as above
# Summary of the method: as §1
# [3] = system: TDF; assay: H1.0 immunofluorescence intensity relative to DMSO (% of DMSO); higher = stronger H1.0 induction, active = 120 or more
# Summary of the method: as §1
# [4] = system: HCC1569; assay: H1.0 immunofluorescence intensity relative to DMSO (% of DMSO); higher = stronger H1.0 induction, active = 140 or more
# Summary of the method: as §1
# 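Throughout, for H1.0 immunofluorescence intensity relative to DMSO: TDF is a line of transformed human dermal fibroblasts of mesenchymal origin.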
# 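Throughout, for cell number relative to DMSO: TDF denotes transformed human dermal fibroblasts of mesenchymal origin.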
Compound,cell number [1],cell number [2],H1.0 immunofluorescence intensity [3],H1.0 immunofluorescence intensity [4]
CC1OC(Oc2c(-c3ccc(O)c(O)c3)oc3cc(O)cc(O)c3c2=O)C(O)C(O)C1O (configuration not stated) [Quercitrin],97.5,106,101 (inactive),99.1 (inactive)
CC(C)CN(C)c1nc(N)c(C(=O)N=C(N)N)nc1Cl [5-(N-Methyl-N-isobutyl)amiloride],100,92.3,106 (inactive),101 (inactive)
CC(=O)c1ccc2c(c1)[C@H](NC(=O)c1ccc(F)c(Cl)c1)[C@H](O)C(C)(C)O2,97.4,98,104 (inactive),99.5 (inactive)
O=C(NCCN1CCC(n2c(=O)[nH]c3cc(Cl)ccc32)CC1)c1ccc(F)cc1,91.9,98,96.6 (inactive),99.5 (inactive)
COc1c(O)cc(O)c2c(=O)cc(-c3ccccc3)oc12 [Wogonin],100,98.7,91.2 (inactive),85.8 (inactive)
CCN1CCCC1CNC(=O)c1c(O)c(Cl)cc(Cl)c1OC (stereo not drawn) [S(-)-Raclopride],102,97.5,95.7 (inactive),104 (inactive)
COc1ccc(CC2c3cc(OC)c(OC)cc3CC[N+]2(C)CCC(=O)OCCCCCOC(=O)CC[N+]2(C)CCc3cc(OC)c(OC)cc3C2Cc2ccc(OC)c(OC)c2)cc1OC.O=S(=O)([O-])c1ccccc1.O=S(=O)([O-])c1ccccc1 (configuration not stated) [Atracurium besylate],98.9,103,94.5 (inactive),110 (inactive)
COc1cc(C(=O)NS(=O)(=O)c2ccccc2C)ccc1Cc1cn(C)c2ccc(NC(=O)OC3CCCC3)cc12 [Zafirlukast],101,110,90.1 (inactive),105 (inactive)
CCCCCCCCC=CCCCCCCCCCCCC(=O)O [13(E)-Docosenoic acid],104,108,96 (inactive),101 (inactive)
CC(C)NCC(O)c1ccc(O)c(O)c1.O=C(O)C(O)C(O)C(=O)O (stereo not drawn) [R(-)-Isoproterenol (+)-bitartrate],99.2,79.3,99 (inactive),120 (inactive)
CC(C)NCC(O)COc1cccc2[nH]ccc12 (configuration not stated) [Pindolol],98 ± 3.1,94.3 ± 2.5,98.8 (inactive),110 (inactive)
O=c1nc[nH]c2c1ncn2C1CCC(CO)O1 (configuration not stated) [Didanosine],101,98.9,95.7 (inactive),109 (inactive)
O=C(O)c1ccc(O)c(O)c1 [Protocatechuic acid],100,106,91.4 (inactive),91.3 (inactive)
CCCCCCCCC=CCCCCCCCCCC(=O)O [11(E)-Eicosenoic acid],102,101,101 (inactive),102 (inactive)
O=C1NC(=O)C(=Cc2ccc(-c3ccc(F)cc3O)o2)S1,97.3,104,95.1 (inactive),97.7 (inactive)
COc1cccc2oc(-c3ccccc3)cc(=O)c12 [5-Methoxyflavone],99.7,84.4,100 (inactive),98.8 (inactive)
CCOC(=O)C1=C(C)NC(C)=C(C(=O)OCC)C1 [Diludin],97.2,103,93.7 (inactive),97.2 (inactive)
O=C(ON1C(=O)CCC1=O)N1CCN(C(c2ccc(Cl)cc2)c2ccc(Cl)cc2)CC1,77.8,82.1,112 (inactive),126 (inactive)
CN1CCN(C2Cc3ccccc3Sc3ccc(Cl)cc32)CC1.O=C(O)C=CC(=O)O (configuration not stated) [Clorotepine maleate],98.5,102,106 (inactive),118 (inactive)
O=C(Nc1cccc(C(F)(F)F)c1)Nc1cc(S(=O)(=O)NC2CC2)ccc1-c1ccsc1,91.2,89.5,94.6 (inactive),130 (inactive)
CN(C)c1ccnc2sc3c(=O)n(N4CCCCCC4)cnc3c12,109,103,91 (inactive),89.5 (inactive)
O=C1c2ccccc2-c2n[nH]c3cccc1c23,93.2,107,92 (inactive),138 (inactive)
CN(C)C(=O)COC(=O)Cc1ccc(OC(=O)c2ccc(N=C(N)N)cc2)cc1.CS(=O)(=O)O,99.4,115,91.2 (inactive),98.5 (inactive)
